Reference: PubChem BioAssay (Tox21)
Records with an inconclusive call do not appear. Calls of active or inactive are those of the source. The call rests on the fitted dose curve.

target: Peroxisome proliferator-activated receptor delta (Homo sapiens) (UniProt Q03181); assay: qHTS assay to identify small molecule agonists of the peroxisome proliferator-activated receptor delta (PPARd) signaling pathway (AID 743212); conditions: HEK293H PPARd-UAS-bla, beta-lactamase FRET ratio, 17 h; series mostly up to 62.6 µM; activation: at the top concentration
Sequence (Q03181 whole entry, looked up): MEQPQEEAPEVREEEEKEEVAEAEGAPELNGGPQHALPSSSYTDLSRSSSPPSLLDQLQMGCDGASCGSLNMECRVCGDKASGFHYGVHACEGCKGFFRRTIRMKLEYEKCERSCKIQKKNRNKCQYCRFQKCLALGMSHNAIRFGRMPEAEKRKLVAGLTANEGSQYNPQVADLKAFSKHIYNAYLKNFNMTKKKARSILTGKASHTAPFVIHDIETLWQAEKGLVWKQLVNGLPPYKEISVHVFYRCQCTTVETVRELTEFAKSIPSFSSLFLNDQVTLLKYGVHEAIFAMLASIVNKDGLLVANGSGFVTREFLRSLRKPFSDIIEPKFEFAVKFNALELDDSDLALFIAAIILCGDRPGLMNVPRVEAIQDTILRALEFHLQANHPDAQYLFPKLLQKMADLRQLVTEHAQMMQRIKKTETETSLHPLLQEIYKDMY
Description: U.S. Tox21 Program National Center for Advancing Translational Sciences [NCATS] NIH Chemical Genomics Center [NCGC] U.S. Environmental Protection Agency [EPA] National Institutes of Environmental Health Sciences [NIEHS] National Toxicology Program [NTP] U.S. Food and Drug Administration [FDA] Tox21 Assay Overview: The peroxisome proliferator-activated receptors (PPARs) are lipid-activated transcription factors of the nuclear receptor superfamily with three distinct subtypes namely PPAR alpha, PPAR delta (PPARd) and PPAR gamma. All these subtypes heterodimerizes with Retinoid X receptor (RXR) and have different physiological functions. […] To identify the compounds that activate PPAR-delta signaling, GeneBLAzer PPAR delta UAS-bla HEK293H cell line (Invitrogen, Carlsbad, CA, USA) containing a beta-lactamase reporter gene under the control of an Upstream Activator Sequence (UAS) was used to screen the Tox21 compound library.
Tox21 Assay Protocol Summary: PPARd-bla cells were dispensed at 3000 cells/6uL/well in 1536-well black wall/clear bottom plates using a Multidrop Combi (Thermo Fisher Scientific, Waltham, MA) dispenser. After the assay plates were incubated at 37 C and 5% CO2 for 5 h, 23 nL of compounds dissolved in DMSO, positive controls or DMSO only was transferred to the assay plate by a Pintool station (Kalypsys, San Diego, CA). The assay plates were incubated at 37C for 17 h. After 1 uL of LiveBLAzerTM B/G FRET substrate was added using a Bioraptr Flying Reagent Dispenser (FRD) workstation (Beckman Coulter, Indianapolis, IN, USA), the plates were incubated at room temperature for 2 h, and fluorescence intensity was measured by an Envision plate reader (PerkinElmer, Shelton, CT).
On the % scale 0 is the no-effect control and ±100 the full control effect; potency means the concentration at half of the fitted maximal effect.

Structure (SMILES) | activation | Potency
CN1CCc2cc(Cl)c(O)cc2[C@H]2c3ccccc3CC[C@@H]21 | -4.36% (inactive) | –
Cc1cccc(Cc2cnc[nH]2)c1C | 2.38% (inactive) | –
COCCC#N | 0.664% (inactive) | –
CC(C)NCC(O)c1ccccc1Cl (stereo not given) | 4.66% (inactive) | –
Cc1c([N+](=O)[O-])c(C)c([N+](=O)[O-])c(C(C)(C)C)c1[N+](=O)[O-] | -0.883% (inactive) | –
CC(C)=CC1C(C(=O)OC(C#N)c2cccc(Oc3ccccc3)c2)C1(C)C (stereo not given) | 2.29% (inactive) | –
CN=C=O | -1.05% [at 81.1 µM] (inactive) | –
COC(=O)c1cc(Oc2ccc(Cl)cc2Cl)ccc1[N+](=O)[O-] | -0.25% (inactive) | –
C=CC(=C)C | -1.05% (inactive) | –
CCN(CC)Cc1nccn1-c1ccc([N+](=O)[O-])cc1C(=O)c1ccccc1Cl | -0.0454% (inactive) | –
Clc1c(Cl)c(Cl)c(Cl)c(Cl)c1Cl | -6.6% [at 5.95 µM] (inactive) | –
CC(Cl)CCl (stereo not given) | -0.0368% (inactive) | –
COC(=O)C(C)N(C(=O)c1ccco1)c1c(C)cccc1C (stereo not given) | -4.25% (inactive) | –
CCC1COC(Cn2cncn2)(c2ccc(Cl)cc2Cl)O1 (stereo not given) | -4.83% (inactive) | –
CCOP(=S)(NC(C)C)Oc1ccccc1C(=O)OC(C)C (stereo not given) | -3.9% (inactive) | –
c1ccc(N=NNc2ccccc2)cc1 | – | inactive
c1ccc(Nc2ccc(Nc3ccccc3)cc2)cc1 | -2.5% (inactive) | –
BrCCCBr | -4.95% [at 81.1 µM] (inactive) | –
CNC(=O)/C=C(\C)OP(=O)(OC)OC | -1.74% (inactive) | –
CC1(C)[C@H](/C=C2\CCSC2=O)[C@@H]1C(=O)OCc1coc(Cc2ccccc2)c1 | 0.0576% (inactive) | –

Structure (SMILES) | activation | Potency
COP(=S)(OC)Oc1ccc([N+](=O)[O-])c(C)c1 | 0.574% (inactive) | –
CCCCON=O | 3.36% [at 81.1 µM] (inactive) | –
O=[N+]([O-])C(Br)Br | 1.3% (inactive) | –
CCN(CC)CCc1c[nH]c2ccccc12 | -0.505% [at 81.1 µM] (inactive) | –
CO/N=C(\C(=O)OC)c1ccccc1CO/N=C(\C)c1cccc(C(F)(F)F)c1 | -5.72% (inactive) | –
CC(Cc1ccc(O)cc1)NCC(O)c1cc(O)cc(O)c1 (stereo not given) | -2.99% (inactive) | –
c1csc(-c2ccc(-c3cccs3)s2)c1 | – | 43.6 µM (active)
Clc1ccc(C(Cl)(Cl)Cl)cc1Cl | 0.211% (inactive) | –
Cc1ccccc1OP(=O)(Oc1ccccc1C)Oc1ccccc1C | -5.92% [at 81.1 µM] (inactive) | –
CSC(=O)c1c(C(F)F)nc(C(F)(F)F)c(C(=O)SC)c1CC(C)C | -2.03% (inactive) | –
O=C(O)[C@H](O)[C@@H](O)C(=O)O | 0.909% (inactive) | –
O=[N+]([O-])c1ccc(CCl)cc1 | 2.37% (inactive) | –
C[N+]1(C)[C@@H]2CC[C@H]1CC(OC(=O)C(CO)c1ccccc1)C2 (stereo not given in full) | 1.26% (inactive) | –
CCNc1nc(NC(C)C(C)C)nc(SC)n1 (stereo not given) | -0.211% (inactive) | –
CCCCCON=O | 2.34% [at 81.1 µM] (inactive) | –
CN1C2CCC(C)(C)C1CC(OC(=O)C(O)(c1cccs1)c1cccs1)C2 (stereo not given) | -4.74% (inactive) | –
CNC(=O)CSP(=O)(OC)OC | -2.46% (inactive) | –
CC(C)N(C(=O)SC/C(Cl)=C/Cl)C(C)C | -1.66% [at 81.1 µM] (inactive) | –
CC(C)c1c(CN(C)C(C)Cc2ccccc2)n(C)n(-c2ccccc2)c1=O (stereo not given) | -0.89% (inactive) | –
O=C(NC(=O)c1ccccc1Cl)Nc1ccc(OC(F)(F)F)cc1 | 5.97% (inactive) | –
